aSyn yeast inh – qHTS of alpha-syn Inhibitors. Yeast expressing alpha-synuclein, growth rescue, BacTiter-Glo, 24 h. Potency, µM (titrated, usually from 46.1 µM), for inactives: at the highest dose growth rescue (activation), usual class: activators. hit rate 0.14% among 370,000. AID 652106, 2013; also: % of control where 0% means no effect; nearly all actives have a fitted effect of over 65% in size
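Galactose-induced alpha-syn yeast (OD600=0.02, raffinose-pregrown) + pinned cpd, 24 hr, 30 deg C; growth by BacTiter-Glo luminescence. Growth restoration scores as activation.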
FUS yeast rescue – qHTS for Suppressors of FUS Proteinopathy: Primary screen using FUS-linked yeast assay | Potency, µM (series often up to 76.6 µM), hits mostly activators | hit rate 0.24% among 390,000 | S. cerevisiae FUS-expressing, growth rescue, OD600, 24 h;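 also: plate controls were DMSO vehicle for no effect and reference control for full effect; nearly all actives have a fitted effect of over 55% in size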
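Cultures pregrown in 2.5% raffinose medium are shifted to minimal medium containing 2% galactose to express toxic FUS. Compounds are tested at several concentrations. After 24hr at 30C, growth is quantified at 600 nm absorbance.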
Abeta yeast res – qHTS for compounds that reverse cellular toxicity of Amyloid beta (A-beta) peptide in yeast: Primary Screen; yeast expressing A-beta42, growth rescue, OD600, 48 h; response scale: 0% DMSO, 100% iron-clioquinol control; Potency, µM (highest dose often 46.1 µM), most hits filed as activators; hit rate 0.063% among 410,000; AID 1347071, 2019; also: nearly all actives have a fitted effect of over 55% in size
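Yeast growth medium received pinned compounds, then yeast cells expressing toxic A-beta were added; plates incubated at 30 C for 48 hr. Growth read as absorbance at 600 nm, normalized to DMSO and equimolar FeCl3 plus clioquinol controls.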
TDP43 rescue – qHTS of TDP-43 Inhibitors | hit rate 1.8% among 410,000 | TDP-43 expressing yeast growth rescue, BacTiter-Glo, 24 h | Potency, µM (titrated, usually from 46.1 µM), for inactives: at the top dose growth rescue (activation), usual class: activators; also: % of control where 0% means no effect; nearly all actives have a fitted effect of over 50% in size
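Galactose-induced TDP-43 yeast, OD600=0.02, compound pinned; 24 hr, 30 deg C; BacTiter-Glo luminescence for growth. Inhibitors of TDP-43 toxicity read as activators.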
Active calls of the source: *; i = inactive; ? = inconclusive; nt = no result shown; ! = not confirmed by another sample; [ ] = remark or other dose. The list is not random: actives were taken first. Their share in the collection is about 2.1%. Calls follow the shape of the dose curve; as a rule, active = well fitted curve in the direction sought with a large enough effect; inconclusive = small, poorly fitted or top-dose-only effect, or another doubt; inactive = no such curve, though single readings can be large; an effect the other way counts as inactive or inconclusive. Potency is read from the fitted curve at half-maximal effect.

SMILES	aSyn yeast inh	FUS yeast rescue	Abeta yeast res	TDP43 rescue
Cn1c(C(=O)Nc2ccccc2)cc2sccc21	6%	i	i	13µM*
CC1Nc2ncnc(N3CCc4ccccc4C3)c2N(Cc2ccc(Cl)cc2)C1=O (stereo unspecified)	-2%	i	i	24%
CSc1ccccc1C(=O)C1CCCN(S(=O)(=O)N(C)C)C1 (stereo unspecified)	4%	i	i	9%
CO/N=C(\c1nonc1N)N1CCN(c2ccc(Cl)cc2[N+](=O)[O-])CC1	4%	i	i	14µM*
CCn1cnc2cc(NC(=O)c3ccc(C)cc3)ccc21	-1%	i	i	1%
Cc1ccc(OCC(=O)Nc2nc(-c3ccccn3)cs2)c(C)c1	22µM*	i	i	?
COc1cc(CNC2CCCc3ccccc32)cc(OC)c1OC (stereo unspecified)	3%	i	i	-10%
O=C(CSc1ccc(Br)cc1)Nc1ccccc1N1CCOCC1	12%	i	i	22%
N#CCSc1nnc(COc2cccc3ccccc23)n1-c1ccccc1	0%	i	i	20µM*
CC(C)c1nc2ccc(C(=O)NCCCN3CCN(c4ccc(F)cc4)CC3)cc2o1	nt	i	i	-13%
O=C(O)c1cc2ccccc2c2c1C(=O)c1ccccc1-2	2.8µM*	i	?	-8%
COc1ccc(C=CC(=O)c2ccc(OC)c(OC)c2)cc1O	?	i	i	?
O=C(O)c1ccc(-c2ccc(O)c(F)c2)cc1	12%	i	i	16µM*
COC(=O)[C@]12C[C@H](CC(=O)NCc3cccc(C(F)(F)F)c3)C(=O)N(Cc3ccc4c(c3)OCO4)C1=C[C@H](C(C)C)O[C@@H]2C1CC1	nt	8.9µM*	nt	nt
O=C1C2ON(c3ccccc3)C(c3ccccn3)C2C(=O)N1c1ccc(Br)cc1 (stereo unspecified)	26%	i	?	13µM*
COc1ccc(NC(=O)c2noc(C(C)C)c2[N+](=O)[O-])cc1	0%	i	i	5%[0.397 µM]
COc1ccc([N+](=O)[O-])cc1NC(=O)C(C)OC(=O)/C=C/c1ccco1 (stereo unspecified)	-10%	nt	i	25µM*
O=C(c1ccc2nc(N3CCOCC3)sc2c1)N1CCN(C(=O)c2ccco2)CC1	4%	i	i	23%
COc1ccc(CNC(=O)c2ccc(-n3ccnc3)c3ccoc23)cc1OC	-10%	i	i	-10%
COc1ccc(-c2nnc(-c3cccnc3)o2)cc1	-17%	i	i	22µM*
Cc1nc2ccccc2c(C)c1C(=O)c1ccccc1	3%	i	i	14µM*
CCc1nnc(NC(=O)c2ccc(Cl)c(S(=O)(=O)N3CCc4ccccc4C3)c2)s1	0%	i	i	-2%
Cc1nc(S(=O)(=O)N2CCOCC2)c(C#N)c(C)c1Cl	4%	i	i	13µM*
O=C(Nc1nc(-c2ccc3c(c2)OCO3)cs1)C1COc2ccccc2O1 (stereo unspecified)	-1%	i	i	11µM*
c1ccc(-c2csc(-n3cnnn3)n2)cc1	1%	i	i	11µM*
SMILES	aSyn yeast inh	FUS yeast rescue	Abeta yeast res	TDP43 rescue
O=C(c1ccc2c(c1)OCO2)N1CCCC1	1%	10µM*	i	-29%
CN(C(=O)c1cccc(Nc2ccc(-c3ccc4c(c3)OCCO4)nn2)c1)C1CCCCC1	16%	25µM*	i	22%
O=C(CCSc1ccc(Br)cc1)c1ccc(O)cc1	2%	i	i	11µM*
Cc1cc(=O)n(CC(=O)Nc2ccc(Cl)c(Cl)c2)c(-n2nc(C)cc2C)n1	nt	?	i	13µM*
COC(=O)C1CCN(C(=O)COc2cc3sc(C)nc3c3sccc23)CC1	1%	i	i	20µM*
CCCNC(=O)C1=C(C)C(=O)OC12CCC(C)CC2 (stereo unspecified)	-2%	i	i	16%
CC(C)(C)NC(=O)C(c1cc2ccccc2o1)n1c(=O)c(-c2cc3ccccc3[nH]2)nc2ccccc21 (stereo unspecified)	8.9µM*	?	?	12%
C=CCC[C@H](Cc1ccc(F)cc1)C(=O)OC[C@@H](C)NC(=O)[C@@H](CC=C)CC(=O)N[C@H](CO)Cc1ccccc1	-3%	25µM*	i	-2%
O=C(c1ccc2c(c1)OCCO2)C1CCN(C(=O)c2ccc(F)c(F)c2)CC1	2%	i	i	11µM*

High-throughput results (PubChem)
